Bioassay records from PubChem BioAssay.
Only some compounds are listed: those with a hit (about 5.7% of all), similar ones and a draw of the others.
IL-1B inflam inh: blocks inflammasome-driven IL-1 beta release; actives 4.7% (n = 360,000); AID 743279; activity change, % at 57.5 µM; THP-1 LPS/ATP IL-1B secretion, AlphaLISA, 16 h; stronger effect = lower value; in the data active means activity change below about -50%; inconclusive means mostly about -30% to -49%; further: on the % scale 0 is the no-effect control and ±100 the full control effect
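THP-1 cells pretreated 1 hr with compounds (up to 57.5 uM final), then stimulated with LPS (250 ng/mL final) plus ATP (1.25 mM final); secreted IL-1B measured by AlphaLISA after 16 hr, decreased signal indicating inhibition.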
ATXN2 expr inh: reduces ATXN2 reporter expression in HEK-293 cells; HEK-293 ATXN2-luciferase reporter, luminescence, 24 h; Potency, µM (highest dose often 57 µM), for the others: at the top dose activity change, negative = inhibition, hits mostly inhibitors; actives 0.72% (n = 360,000); AID 1745845; further: potency means the concentration at half of the fitted maximal effect; on the % scale 0 is the no-effect control and ±100 the full control effect; nearly all actives have a fitted effect of over 55% in size
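ATXN2-luciferase reporter cells (luciferase flanked by upstream and downstream ATXN2 gene portions) were treated 24 h at 37 °C with compounds at up to 57 uM. SteadyGlo luminescence gave expression; GF-AFC fluorescence gave viability.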
HepG2 tox: HepG2 cytotoxicity, counter-screen for TGF-b inhibitors. AID 588856. HepG2 CAGA-GFP viability, ATP luminescence, 18 h. Potency, µM (doses to about 46.1 µM), without a hit: at the highest dose activity change, negative = cytotoxicity, actives largely listed as cytotoxic. actives 0.76% (n = 410,000); further: potency means the concentration at half of the fitted maximal effect
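HepG2 CAGA-GFP cells (1000/well, DMEM with 1% FBS) received compound, then TGF-beta at 500 pg/mL final, and were incubated 18 hours at 37 degrees C. Viability was read by CellTiter-Glo luminescence. Media-only wells were set as complete cell-killing and DMSO as no toxicity.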
S2 tox: viability counter-screen for ATXN expression inhibitors | Potency, µM (series often up to 56.7 µM), most hits filed as cytotoxic | S2 cells (HEK-293 line with an ATXN2-luciferase reporter) viability, CellTiter-Fluor protease fluorescence, 24 h | actives 0.49% (n = 400,000); further: potency means the concentration at half of the fitted maximal effect; nearly all actives have a fitted effect of over 40% in size
TGFb inhibitor: inhibitors of TGF-b signaling. Potency, µM (titrated, usually from 46.1 µM), for the others: top-dose activity, negative = inhibition, actives largely listed as inhibitors. HepG2 CAGA-GFP TGF-b/SMAD3 reporter, GFP fluorescence, 18 h; TGF-beta stimulated, 500 pg/mL final. actives 1.2% (n = 410,000); further: potency means the concentration at half of the fitted maximal effect; on the % scale 0 is the no-effect control and ±100 the full control effect; nearly all actives have a fitted effect of over 65% in size
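GFP signal (ex488/em500-530) from TGF-beta-stimulated HEPG2 CAGA-GFP cells, 500 pg/mL final, 18 h at 37 degrees C in DMEM plus 1% FBS, normalized to unstimulated and DMSO-stimulated controls.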
Starred values were filed as active, the others as inactive; ! = repeats disagree. Unless noted, the call rests on the fitted dose curve; in most records, active means well fitted curve in the direction sought with a large enough effect; inconclusive means small, poorly fitted or top-dose-only effect, or another doubt; inactive means no such curve, though single readings can be large; an effect the other way counts as inactive or inconclusive.

How did Cc1ccc(N(CC(=O)NCc2ccc(F)cc2)S(=O)(=O)c2cccs2)cc1 do in these assays?
IL-1B inflam inh: -72.1*; ATXN2 expr inh: 15.0%; HepG2 tox: -4.7%; S2 tox: inactive; TGFb inhibitor: inconclusive

How did CCC1CN(CCNC(=O)c2cc(C(C)C)nn2C)Cc2cc(OC)ccc2O1 (centres undefined) do in these assays?
S2 tox: inactive

What do the screens show for `Cc1ccccc1C(=O)Nc1cccc(-c2cn3ccccc3n2)c1`?
IL-1B inflam inh: -79.9*; ATXN2 expr inh: inconclusive; HepG2 tox: -35.4%; S2 tox: inconclusive; TGFb inhibitor: inconclusive

Results for COCCNC(=O)c1ccccc1NC(=O)Nc1ccccc1 ?
IL-1B inflam inh: -50.2*; ATXN2 expr inh: 6.7%; HepG2 tox: 0.0%; S2 tox: inactive; TGFb inhibitor: 0.0%

What do the screens show for `CCc1ccc2c(c1)C(=O)C(=O)N2CCS(=O)(=O)c1ccccc1`?
IL-1B inflam inh: 25.7; HepG2 tox: -8.0%; S2 tox: inactive; TGFb inhibitor: inconclusive

Results for CC(C)Cc1nc2oc3c(Cl)ncnc3c2c2c1CCCC2 ?
IL-1B inflam inh: -9.2; ATXN2 expr inh: 31.6µM*; HepG2 tox: 4.8%; S2 tox: inconclusive; TGFb inhibitor: 16.8%

What do the screens show for `CC(C)c1ccc(NC(=O)CN2C(=O)COc3ccc(S(=O)(=O)N4CCCCC4)cc32)cc1`?
HepG2 tox: -12.5%; TGFb inhibitor: -6.1%

Results for O=S(=O)(NCCc1csc2nc(-c3ccc(Cl)cc3)nn12)c1cccs1 ?
HepG2 tox: -23.2%; TGFb inhibitor: -33.7%

What do the screens show for `CSc1cccc(NC(=O)NCc2cccc(CNC(=O)Nc3cccc(SC)c3)c2)c1`?
IL-1B inflam inh: 0.0; HepG2 tox: 12.6µM*; S2 tox: inconclusive; TGFb inhibitor: inconclusive

How did CSCC(=O)NC1CCCN(C2Cc3ccccc3C2)C1 (centres undefined) do in these assays?
IL-1B inflam inh: 16.1; ATXN2 expr inh: -4.2%; HepG2 tox: 7.94µM*; S2 tox: inconclusive; TGFb inhibitor: inconclusive

What do the screens show for `CN(CC(=O)Nc1cccc(F)c1)C(=O)c1cn(-c2ccccc2)nc1-c1ccc(Cl)cc1`?
IL-1B inflam inh: -59.9*; HepG2 tox: -39.1%; S2 tox: inconclusive; TGFb inhibitor: inconclusive

How did CCOC(=O)CNC(=O)c1sc2ncnc(N3CCc4ccccc4C3)c2c1C do in these assays?
IL-1B inflam inh: -70.1*; ATXN2 expr inh: 4.6%; HepG2 tox: -11.4%; S2 tox: inactive; TGFb inhibitor: -8.3%

Results for O=C(Nc1ccc(N2CCN(C(=O)c3ccco3)CC2)c(Cl)c1)c1cccnc1 ?
IL-1B inflam inh: -67.1*; ATXN2 expr inh: -12.5%; HepG2 tox: 2.7%; S2 tox: inactive; TGFb inhibitor: -1.3%

Results for Cc1c(-c2cccc(NC(=O)Nc3ccccc3)c2)nc2ncccn12 ?
HepG2 tox: -8.4%; TGFb inhibitor: -4.5%

Results for COc1cc2c(cc1OC)CN(C(=O)c1ccc([N+](=O)[O-])o1)CC2 ?
IL-1B inflam inh: inconclusive; ATXN2 expr inh: -9.0%; HepG2 tox: -35.9%; S2 tox: inactive; TGFb inhibitor: 12.6µM*

Results for COc1cc(CN2CCCC(c3nc(-c4ccncc4)ncc3-c3ccccc3)C2)ccc1O (centres undefined) ?
S2 tox: inactive

Results for O=[N+]([O-])c1ccc(/C=N/NC(=S)Nc2ccccc2F)o1 ?
IL-1B inflam inh: -0.5; ATXN2 expr inh: -14.1%; HepG2 tox: 26.8%; S2 tox: inactive; TGFb inhibitor: 4.6%

What do the screens show for `O=C(NC1CCc2ccccc21)c1cc(COc2ccc(F)cc2Cl)on1` (centres undefined)?
IL-1B inflam inh: 7.5; HepG2 tox: -20.2%; S2 tox: inactive; TGFb inhibitor: -26.3%

Results for COCCN(Cc1cc2cc3c(cc2nc1Cl)OCO3)C(=O)Nc1ccc(OC)cc1 ?
IL-1B inflam inh: 13.0; HepG2 tox: 4.7%; S2 tox: inactive; TGFb inhibitor: -3.0%

Results for COC(=O)c1cnc(Nc2nc(C(N)Cc3ccc(Cl)cc3)cs2)nc1C(F)(F)F (centres undefined) ?
IL-1B inflam inh: -21.4; ATXN2 expr inh: inconclusive; HepG2 tox: -89.1%; S2 tox: inconclusive; TGFb inhibitor: inconclusive

What do the screens show for `Cc1cc(-c2ccc(C)c(S(=O)(=O)NCc3cccs3)c2)on1`?
HepG2 tox: -18.5%; TGFb inhibitor: 0.0%

How did CCCCCCC(=O)N(O)C1CC(=O)N(c2ccc(F)cc2)C1=O (centres undefined) do in these assays?
IL-1B inflam inh: -88.1*; ATXN2 expr inh: 1.6%; HepG2 tox: -3.5%; S2 tox: inconclusive; TGFb inhibitor: 17.8µM*

What do the screens show for `COc1ccc(S(=O)(=O)N2CCOCC2)cc1NC(=O)/C=C/c1ccccc1`?
IL-1B inflam inh: -51.5*; ATXN2 expr inh: 11.0%; HepG2 tox: -0.7%; S2 tox: inactive; TGFb inhibitor: -3.3%

Results for CC1(C)Cc2c(sc(NC(=O)COc3cccc4ccccc34)c2C#N)C(C)(C)N1 ?
IL-1B inflam inh: -100.0*; ATXN2 expr inh: inconclusive; HepG2 tox: -147.4%; S2 tox: inconclusive; TGFb inhibitor: inconclusive

What do the screens show for `Cc1c(C(=O)N(Cc2ccc(N(C)C)cc2)Cc2ccco2)oc2cc(Br)ccc12`?
HepG2 tox: 0.6%

What do the screens show for `COc1cccc(-c2nnc(SC(C(=O)c3c[nH]c4ccccc34)c3ccccc3)n2C)c1` (centres undefined)?
IL-1B inflam inh: -27.3; ATXN2 expr inh: -22.2%; HepG2 tox: -13.1%; S2 tox: inactive; TGFb inhibitor: inconclusive

What do the screens show for `CC(=O)c1ccccc1-c1ccc2c(c1)CC(CNC(=O)c1cc(C)on1)O2` (centres undefined)?
S2 tox: inactive

Results for Cn1nc(-c2ccccc2)nc1-c1ccccc1 ?
IL-1B inflam inh: 24.0; ATXN2 expr inh: 46.4%; HepG2 tox: 5.3%; S2 tox: inactive; TGFb inhibitor: 22.5%

What do the screens show for `CCN1/C(=C/c2cccc[n+]2C)Sc2ccc(OC)cc21`?
IL-1B inflam inh: inconclusive; HepG2 tox: -18.3%; S2 tox: inactive; TGFb inhibitor: 3.98µM*

Results for Cc1cccc(NC(=O)CCN2CCN(C/C=C/c3ccccc3)CC2)c1 ?
IL-1B inflam inh: -76.6*; ATXN2 expr inh: -16.4%; HepG2 tox: -34.4%; S2 tox: inactive; TGFb inhibitor: -5.2%

Results for CCN(c1ccc(Cl)cc1)S(=O)(=O)c1nnc(NC(=O)C2CCCCC2)s1 ?
HepG2 tox: 5.4%; TGFb inhibitor: 0.1%

How did CCc1cccc(-n2nnc(-c3nsc(NC(=O)c4cccs4)n3)c2C)c1 do in these assays?
HepG2 tox: 15.8µM*; TGFb inhibitor: inconclusive
